# Inconclusive results are not listed. Where a call stands in place of a potency, no number is given. Unmarked numbers belong to inactive results. The source made the active and inactive calls. Unless noted, the call rests on the fitted dose curve; in most records, active means well fitted curve in the direction sought with a large enough effect; inconclusive means small, poorly fitted or top-dose-only effect, or another doubt; inactive means no such curve, though single readings can be large; an effect the other way counts as inactive or inconclusive.
# Tests used:
# [1] = Primary qHTS for small molecule stabilizers of the endoplasmic reticulum resident proteome: Secreted ER Calcium Modulated Protein (SERCaMP) assay (AID 1508630)
# Summary of the method: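 GLuc-SERCaMP-expressing SH-SY5Y cells, pretreated 16 h with compound, are challenged with thapsigargin to empty ER calcium stores; after 4 h, coelenterazine is added directly to the medium and luminescence is imaged.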
# [2] = A High-Content qHTS Against Drug Library for the Identification of Small Molecules that Inhibit DYT1 Early Onset Primary Dystonia-Associated Cell Pathology (AID 1645839; calls by dose curve)
# Summary of the method: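 Readout: %pathology, the punctate EGFP-TorsinA distribution from imaging, as the primary channel and cell count as the toxicity counterscreen. HEK293 Flp-In cells expressing delE TorsinA were induced with tetracycline and treated with compound for 48 h.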
# [3] = target: Cytochrome P450 2D6 (Homo sapiens) (UniProt P10635); test: Cytochrome P450 family 2 subfamily D member 6 (CYP2D6) small molecule antagonists: luciferase biochemical (cell-free) qHTS assay (AID 1645840; active means well fitted curve in the direction sought with a large enough effect in the repeat runs; an effect the other way counts as inactive or inconclusive; further: nearly all actives have a fitted effect of over 55% in size; further: potency means the concentration at half of the fitted maximal effect)
# Sequence of Cytochrome P450 2D6 (Homo sapiens) (P10635 whole entry, looked up): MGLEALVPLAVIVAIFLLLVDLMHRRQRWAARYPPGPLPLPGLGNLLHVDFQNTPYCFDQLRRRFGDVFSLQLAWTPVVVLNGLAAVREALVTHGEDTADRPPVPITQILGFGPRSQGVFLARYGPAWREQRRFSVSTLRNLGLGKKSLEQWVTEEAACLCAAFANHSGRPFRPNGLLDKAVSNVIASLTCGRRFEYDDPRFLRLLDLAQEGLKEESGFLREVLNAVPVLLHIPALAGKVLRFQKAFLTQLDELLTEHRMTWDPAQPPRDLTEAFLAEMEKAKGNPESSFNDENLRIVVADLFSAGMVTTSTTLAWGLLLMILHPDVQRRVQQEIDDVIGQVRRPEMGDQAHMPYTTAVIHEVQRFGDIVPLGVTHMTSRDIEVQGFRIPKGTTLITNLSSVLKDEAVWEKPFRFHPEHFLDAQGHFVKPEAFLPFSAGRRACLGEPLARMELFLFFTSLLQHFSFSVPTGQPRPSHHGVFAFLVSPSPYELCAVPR
# Summary of the method: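 P450-Glo luminescent screen: recombinant CYP2D6 enzyme–proluciferin substrate mix preincubated with compound 10 min at room temperature, then NADPH regeneration added for 1 h at room temperature. Detection reagent added for 20 min; luciferin light read as relative luminescence units.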
# [4] = target: Cytochrome P450 2C9 (Homo sapiens) (UniProt P11712); test: Cytochrome P450 family 2 subfamily C member 9 (CYP2C9) small molecule antagonists: luciferase biochemical (cell-free) qHTS assay (AID 1645842; active means well fitted curve in the direction sought with a large enough effect in the repeat runs; an effect the other way counts as inactive or inconclusive; further: nearly all actives have a fitted effect of over 55% in size; further: potency means the concentration at half of the fitted maximal effect)
# Sequence of Cytochrome P450 2C9 (Homo sapiens) (P11712 whole entry, looked up): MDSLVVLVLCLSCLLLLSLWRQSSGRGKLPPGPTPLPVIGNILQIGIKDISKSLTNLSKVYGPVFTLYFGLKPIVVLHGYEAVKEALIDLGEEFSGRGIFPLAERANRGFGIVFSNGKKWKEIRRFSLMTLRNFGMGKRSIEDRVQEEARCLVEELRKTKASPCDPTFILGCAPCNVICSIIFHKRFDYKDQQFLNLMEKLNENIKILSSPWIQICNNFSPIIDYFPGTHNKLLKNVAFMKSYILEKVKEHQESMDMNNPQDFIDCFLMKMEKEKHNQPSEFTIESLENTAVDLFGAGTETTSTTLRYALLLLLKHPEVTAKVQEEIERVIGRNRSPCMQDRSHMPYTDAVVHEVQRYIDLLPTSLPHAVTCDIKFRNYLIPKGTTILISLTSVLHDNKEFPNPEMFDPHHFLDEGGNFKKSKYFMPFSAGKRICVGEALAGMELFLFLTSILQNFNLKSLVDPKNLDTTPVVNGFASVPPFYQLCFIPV
# Summary of the method: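 Luminescence, after 20 min with luciferin detection reagent, reflected CYP2C9 turnover during a 1 h NADPH-driven reaction at 37C. Enzyme-substrate mix contained 0.4% bovine serum albumin and was preincubated with compound 10 min at room temperature.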
# [5] = target: Cytochrome P450 3A4 (Homo sapiens) (UniProt P08684); test: Cytochrome P450 family 3 subfamily A member 4 (CYP3A4) small molecule antagonists: luciferase qHTS assay (AID 1645841; active means well fitted curve in the direction sought with a large enough effect in the repeat runs; an effect the other way counts as inactive or inconclusive; further: nearly all actives have a fitted effect of over 45% in size)
# Sequence of Cytochrome P450 3A4 (Homo sapiens) (P08684 whole entry, looked up): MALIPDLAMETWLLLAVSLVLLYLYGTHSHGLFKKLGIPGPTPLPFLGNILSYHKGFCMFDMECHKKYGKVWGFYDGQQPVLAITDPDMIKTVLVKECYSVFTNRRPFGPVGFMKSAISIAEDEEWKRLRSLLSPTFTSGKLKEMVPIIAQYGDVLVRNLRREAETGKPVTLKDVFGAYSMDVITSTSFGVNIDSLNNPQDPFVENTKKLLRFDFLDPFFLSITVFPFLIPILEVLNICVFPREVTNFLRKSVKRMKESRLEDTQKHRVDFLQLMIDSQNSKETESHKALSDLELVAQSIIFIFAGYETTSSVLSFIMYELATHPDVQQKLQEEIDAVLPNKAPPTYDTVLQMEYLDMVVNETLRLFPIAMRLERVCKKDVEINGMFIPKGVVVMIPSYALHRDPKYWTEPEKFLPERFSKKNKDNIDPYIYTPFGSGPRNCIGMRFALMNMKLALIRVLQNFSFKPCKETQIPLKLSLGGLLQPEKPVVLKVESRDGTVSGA
# Summary of the method: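 P450-Glo CYP3A4 enzyme with proluciferin substrate was preincubated with DMSO-dissolved compounds for 10 min at room temperature. NADPH regeneration solution started a 1 h reaction. Detection reagent stopped it, and luminescence was read after 20 min.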
# [6] = Primary qHTS for inhibitors of nuclear receptor binding SET domain protein 2 (NSD2) in an isogenic RCH-ACV NSD2 p.E1099K mutant (9B) (AID 1645876); further: nearly all actives have a fitted effect of over 70% in size
# [7] = Primary qHTS for inhibitors of nuclear receptor binding SET domain protein 2 (NSD2) in an RCH-ACV wild type WT cells (2C) (AID 1645877); further: nearly all actives have a fitted effect of over 70% in size
# [8] = NCATS anti-infectives library activity on HEK293 viability as a counter-qHTS vs the C. elegans viability qHTS (AID 1745854);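 further: HEK293 cells exposed to compounds for 24 hr before the viability read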
# Summary of the method: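 Compounds were acoustically plated (several concentrations, 1:5, final up to 41.7 uM), then 1500 HEK293 cells added per well and incubated 24 hr at 37C, 5% CO2. CellTiter-Glo was added and luminescence read after 10 min.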
# [9] = NCATS anti-infectives library activity on the primary C. elegans qHTS viability assay (AID 1745855; calls by dose curve); details: C. elegans worm area imaging, day 7; at 41.8 µM (top of the series) unless noted
# Text: Assay Development and Screening Technology Laboratory (ADST)
# National Center for Advancing Translational Sciences (NCATS), Rockville, MD
# National Institute of Health (NIH), Bethesda, Maryland
# Caenorhabditis elegans has helped elucidate the evolutionarily conserved genetics underlying pathways and cellular processes implicated in human disease and may be ideally positioned to reveal novel pharmacological properties of exiting drugs. The organism's short life cycle and microscopic size is applicable to the technical requirements of high-throughput screening. Here a quantitative high-throughput screening (qHTS)-based forward chemical biology platform has been developed using C. elegans. 384-well microtiter plate laser scanning cytometry was used in the rapid detection and quantification of the fluorescent protein-encoded phenotype to score worm viability. In a proof-of-concept study, the pharmacological qHTS profile obtained from a library of 643 anti-infective compounds.
# 1. […] P. (2006) Quantitative high-throughput screening: A titration-based approach that efficiently identifies biological activities in large chemical libraries, P Natl Acad Sci USA 103, 11473-11478.
# 2. […] P., and Inglese, J. (2006) Fluorescent protein-based cellular assays analyzed by laser-scanning microplate cytometry in 1536-well plate format, Method Enzymol 414, 566-589.
# 3. Zuck, P., Lao, Z., Skwish, S., Glickman, J. F., Yang, K., Burbaum, J., and Inglese, J. (1999) Ligand-receptor binding measured by laser-scanning imaging, Proc Natl Acad Sci U S A 96, 11122-11127. […]
# SEQUENCE No. (e.g., 1, 2, 3, etc.); […] (e.g., C. elegans, Compounds, Incubation, Read, etc.); VALUE and DESCRIPTION. […]
# 2. […] Library compounds, levamisole toxicity control and DMSO vehicle control added at 250 nL per well to 21 assay ready 384-well Greiner uClear plates and two DMSO control plates, transferred by Echo acoustic dispenser.
# 3. […] Add 30 uL per well strained TOP10 E. coli capsules diluted to OD600 = 0.85 in S medium to 23 assay ready 384-well Greiner uClear plates. […]
SMILES,Potency [1],Potency [2],Potency [3],Potency [4],Potency [5],Potency [6],Potency [7],outcome [8],outcome [9]
C[N+]1(C)CCC(=C(c2ccccc2)c2ccccc2)CC1,inactive,inactive,13.8 µM (active),inactive,–,–,–,–,–
NCCNc1cccc2ccccc12,inactive,inactive,7.76 µM (active),24.5 µM (active),–,–,–,–,–
Cc1nc(-c2ccc(Cl)cc2)oc1COC(C)(C)C(=O)O,inactive,inactive,inactive,inactive,–,–,–,–,–
O=C1C(=O)c2ccccc2C(O)=C1C1CCC(c2ccc(Cl)cc2)CC1 (configuration not stated),inactive,inactive,inactive,inactive,inactive,inactive,inactive,inactive,inactive
O=S(c1cc(Cl)cc(Cl)c1O)c1cc(Cl)cc(Cl)c1O,inactive,–,–,–,–,–,–,–,–
CCN(CC)CCNC(=O)c1cc(Br)c(N)cc1OC,inactive,inactive,6.92 µM (active),–,–,inactive,–,–,–
OC1C(O)C(O)C(O)C(O)C1O (configuration not stated),inactive,inactive,inactive,inactive,–,inactive,–,–,–
Cc1c(-c2ccccc2)oc2c(C(=O)OCCN3CCCCC3)cccc2c1=O,inactive,inactive,3.89 µM (active),inactive,–,inactive,inactive,–,–
